Bioassay records: PubChem BioAssay, Broad Institute
Only a sample is shown.
aSyn 5UTR act = Activators working through SNCA 5'UTR binding (MLPCN). activity score, % (tested at 7.5 µM), hits read low. 300,000 compounds, 7.1% hits. AID 1814. alpha-synuclein 5'UTR reporter, activators screen; in the data active = activity score below about -60%
Each line names hits and unclear results; the compound was inactive in the other large screens.

O=C(COc1ccccc1)Nc1ccc(Cl)cc1Cl	aSyn 5UTR act -154.4
O=C(CN1C(=O)c2ccccc2S1(=O)=O)c1ccccc1F	none
COc1cccc(C(=O)Nc2ccc(Cl)c(C(F)(F)F)c2)c1	aSyn 5UTR act -108
O=C(NC(=S)Nc1nc(-c2ccccc2)cs1)c1ccco1	aSyn 5UTR act -77
O=C(O)/C=C/C(=O)Nc1ccc2c(c1)C(=O)c1ccccc1C2=O	aSyn 5UTR act -65
CCc1cc(C(c2ccc(OC)c(OC)c2)N2CCOCC2)c(NC(=O)c2ccccc2)s1 (centres undefined)	aSyn 5UTR act -62
CCOC(=O)c1oc2nc3c(cc2c1N)CCCC3	aSyn 5UTR act -107
COc1ccccc1N1CCN(C(=O)CSc2ccccc2)CC1	aSyn 5UTR act -82
O=C(Nc1cccnc1)c1cc2c(ccc3ccccc32)o1	aSyn 5UTR act -103.8
Cc1ccc(S(=O)(=O)n2nc(-c3ccc(Cl)cc3)nc2NCc2ccco2)cc1	aSyn 5UTR act -95.9
CCc1ccc(/C=C2\SC(=S)N(CCC(=O)NC3=NCCS3)C2=O)cc1	none
CCOC(=O)c1nn(-c2ccc(C)cc2)cc1O	aSyn 5UTR act -62
CCC(C)(C)n1nnnc1C(c1ccc2ncccc2c1)N1CCN(c2nc3ccccc3s2)CC1 (centres undefined)	none
Cc1cccc2sc(NNC(=O)c3cc(=O)c4ccccc4o3)nc12	aSyn 5UTR act -62
Oc1c(N=Nc2ccccc2)sc2ccccc12	aSyn 5UTR act -191.6
CC(C)(C)S(=O)(=O)c1cnc2c(-c3ccsc3)cnn2c1N	aSyn 5UTR act -74
C=CCSc1nn2c(=O)c3ccccc3nc2s1	aSyn 5UTR act -119.5
CCn1cc(C(=O)Nc2ccc(Cl)cc2Cl)cn1	aSyn 5UTR act -72
O=C(NCC1CCCO1)c1cc(-c2ccc(Cl)cc2Cl)on1 (centres undefined)	aSyn 5UTR act -164.3
COc1cccc(-c2cc3nc(-c4ccccc4)cc(=O)n3[nH]2)c1	aSyn 5UTR act -167.0
CC1CCCC(C)N1C(=O)c1cc(-c2ccc(Cl)c(Cl)c2)on1 (centres undefined)	aSyn 5UTR act -173
CCOCC(=O)Nc1ccc(Br)c(C)c1	aSyn 5UTR act -120
Cc1nc(Nc2ccccc2)sc1C(=O)c1ccccc1	aSyn 5UTR act -67.8
Cc1ccc(Nc2ncnc3nc[nH]c23)cc1Cl	aSyn 5UTR act -146.5
CN(C)/C=C1\N=C(c2ccc3c(c2)OCO3)OC1=O	aSyn 5UTR act -116
COc1ccc(/C=C/c2cc(C(F)(F)F)on2)cc1	aSyn 5UTR act -157.2
O=C(N/N=C/C(Br)=C\c1ccccc1)c1cccs1	aSyn 5UTR act -318
N#Cc1cc2c(nc1SCC(=O)Nc1sc3c(c1C#N)CCC3)CCCCC2	aSyn 5UTR act -122.1
O=C(NCc1ccccc1)c1c[nH]c2cc3c(cc2c1=O)OCCO3	aSyn 5UTR act -183
CCc1ccc(-c2cn3nc(C)c(C)nc3n2)cc1	none
Cc1cc(C(=O)Nc2ccc(Cl)cc2)c(C)n1Cc1cccs1	aSyn 5UTR act -67
COc1ccc(NC(=O)c2cc3ccccc3o/c2=N\NS(=O)(=O)c2ccc(C)cc2)cc1	aSyn 5UTR act -133.0
N#Cc1c(Cl)nsc1NC(=O)c1ccccc1	aSyn 5UTR act -65.6
CCC(=O)C1CCCN(C(=O)c2ccc3nc(-c4cccc(OC)c4)oc3c2)C1 (centres undefined)	aSyn 5UTR act -85
CCOC(=O)c1sc(=NC(=O)c2cccc(C)c2)n(C)c1C	aSyn 5UTR act -151
O=C1CCC(=O)N1CCCCCc1nc(-c2ccccc2)no1	aSyn 5UTR act -104
COc1ccc(/C=C2\CC/C(=C\c3ccc(OC)c(OC)c3)C2=O)cc1OC	aSyn 5UTR act -74
Cc1ccc(/C(C#N)=C\c2ccc(N3CCOCC3)o2)cc1	aSyn 5UTR act -313
CN(C)C(=O)c1ccc(-c2cc(C(F)(F)F)nn2C)s1	aSyn 5UTR act -152
CCc1ccc(Oc2coc3cc(OCC(=O)Nc4cc(C)ccc4C)ccc3c2=O)cc1	none
O=C(Nc1cccc2ccccc12)/C(Cl)=C/c1ccccc1	aSyn 5UTR act -80.9
CC(=O)Nc1ccc(Nc2nc(C)c([N+](=O)[O-])c(N(C)c3ccccc3)n2)cc1	none
Cc1ccc(O)c(NC(=O)c2cc(-c3cccs3)on2)c1	aSyn 5UTR act -231
COc1ccccc1NC(CC(=O)c1ccccc1)C(=O)OCC(=O)c1ccc(F)cc1 (centres undefined)	aSyn 5UTR act -235
c1ccc(Cn2nnc(-c3ccccc3)n2)cc1	aSyn 5UTR act -61.7
Clc1ccc(-c2nnc(NC3=NCCCCC3)o2)cc1	none
CCCCOc1ccc(N=Nc2ccc(N)nc2N)cn1	aSyn 5UTR act -300
CCC(=O)N1CCN(c2ccc(NC(=O)c3ccc([N+](=O)[O-])o3)cc2Cl)CC1	none
Cc1cc2cc(C#N)c(SCC(=O)Nc3nonc3C)nc2cc1C	aSyn 5UTR act -92
C=CCN1CCN(C(=O)CSc2ccccc2)CC1	aSyn 5UTR act -103
COc1ccc(CCNC(=O)Nc2ccccc2[N+](=O)[O-])cc1	aSyn 5UTR act -130.0
O=C(COc1ccc(Br)cc1Br)NC(=O)NC1CCCC1	aSyn 5UTR act -237
Brc1ccc(-c2noc(CCc3ccccc3)n2)cc1	aSyn 5UTR act -84
CCCOc1ncnc2c1[nH]c1ccc(C)cc12	aSyn 5UTR act -92.2
O=C(Nc1ccccc1C(F)(F)F)c1cc(-c2ccco2)on1	aSyn 5UTR act -127
Cc1ccc(N=Nc2c(C)[nH]n(C(N)=S)c2=O)cc1C	aSyn 5UTR act -258.0
Cc1ccc2nc(-c3ccc(N4C(=N)SC5CS(=O)(=O)CC54)cc3)sc2c1 (centres undefined)	aSyn 5UTR act -101
COc1ccc(/C=C/C(=O)NC(=S)NNC(=O)c2cnccn2)cc1	none
CCOC(=O)c1sc(-c2cccs2)nc1C	aSyn 5UTR act -64.6
Cc1ccccc1NC(=O)CSc1nnc(-c2ccccn2)o1	aSyn 5UTR act -77
O=C(CCl)NCc1cc(-c2ccc(Cl)cc2)no1	aSyn 5UTR act -65.3
CC1=C(CC(=O)c2ccccc2)C(=O)c2ccccc2C1=O	aSyn 5UTR act -79.4
Cc1ccc(/C=C2\SC(=S)N(CCCC(=O)Nc3ccccc3C(=O)O)C2=O)cc1	none
COc1ccc(N/N=C(\C#N)C(=N)N2CCCCC2)cc1	aSyn 5UTR act -82
COc1ccccc1C(=O)NNC(=S)Nc1ccccc1	aSyn 5UTR act -107.1
CCOC(=O)C1(CCCc2ccccc2)CCN(Cc2cnc(C)s2)CC1	aSyn 5UTR act -62.5
CNc1ccccc(-c2ccc3cc4c(cc3n2)OCO4)c1=O	aSyn 5UTR act -215
NNCCc1ccccc1	aSyn 5UTR act -133
Cc1ccc2[nH]c3c(NCc4ccccc4)ncnc3c2c1	aSyn 5UTR act -94.8
COc1ccc(O)c(-c2cc(-c3cccc(Br)c3)n[nH]2)c1	aSyn 5UTR act -132
COC(=O)c1ccc2nc(NC(=O)C3CCCCC3)sc2c1	aSyn 5UTR act -105
CC(=O)Nc1ccc(-c2cc(N)n(-c3ccccc3)n2)cc1	aSyn 5UTR act -162.1
Cc1[nH]n(C(N)=S)c(=O)c1N=Nc1cccc([N+](=O)[O-])c1C	aSyn 5UTR act -163.8
CC(=O)Nc1cccc(OCC(=O)Nc2sccc2C(N)=O)c1	aSyn 5UTR act -82
COc1cccc2cc(-c3ccnc(=S)[nH]3)oc12	aSyn 5UTR act -74.4
CC(C)(C)c1ccc(C(=O)c2c[nH]c(C(=O)O)c2)cc1	aSyn 5UTR act -102
COc1ccccc1NC(=O)COc1ccc(C(F)(F)F)cc1[N+](=O)[O-]	aSyn 5UTR act -73
NCCCn1c(C(=O)c2ccc(Cl)cc2)c2ccc([N+](=O)[O-])cc2[n+]1[O-]	none
